# According to PubChem BioAssay AID1045 (SRMLSC, 2008):
# The whole screen tested about 1,500 compounds, of which about 1,400 (93%) were called active. So high a share suggests a set chosen from earlier hits. Not all results are given here. Measured potencies and affinities stand elsewhere. A number with no mark means an inactive call. The rule behind the calls is not given here.
# Assay: viability of HCT116 lacking mutant beta-catenin – cell-based, human colon tumor, dose response (AID 1045)
# Conditions: HCT116 beta-catenin knockout viability, CellTiter-Glo, 60 h; series mostly up to 30 µM; viability: at the top concentration
row,Compound,viability [%]
1,CCCNC(=O)OC[C@H]1O[C@H](CCO/N=C/[C@@H](NS(=O)(=O)c2ccc(C)cc2)[C@H](C)/C=C/CC(=O)OC)C=C[C@@H]1Oc1ccc(OC)cc1,90.3
2,O=C(Nc1ccccc1Cl)NC1(C(=O)N2CCCC2)CCCCC1,94.7
3,Cc1ccc(C(=O)c2coc3c2C(=O)C(=O)c2ccccc2-3)cc1,91.4
4,CCCC(=O)Nc1sc2c(c1C#N)CCCCC2,98.2
5,CCN1CCN(Cc2ccc(OCc3ccccc3)cc2)CC1,86.3
6,S=C(NCCc1ccc(Cl)cc1)Nc1ccc(Cl)cc1Cl,84.2
7,O=C(Nc1cccc(C(F)(F)F)c1)NC1CCCCC1,93.5
8,C=C1C(O)C[C@H]2C(=C)CCC3[C@H](OC(=O)[C@]3(O)CO)[C@@H]12 (stereo not given in full),103
9,Cc1ccc2cc3cc(C(=O)NCc4ccc5c(c4)OCO5)oc3nc2c1,90.1
10,Nc1nnc(SCc2ccc(Cl)cc2)s1,91.9
11,O=C(NC(=S)Nc1ccc2c(c1)OCO2)c1ccc(Cl)cc1,87.5
12,COC(=O)CN1C(C)=Nc2ccc(Br)cc2C1c1ccccc1 (stereo not given),91.8
13,COC(=O)C1=C(C)N(Cc2ccco2)C(=O)N[C@@H]1c1cccc(C(F)(F)F)c1,83
14,CCN1CCN(c2cc(C)c3cc(NC(=O)c4ccc5c(c4)OCO5)ccc3n2)CC1,87.7
15,CCN(CC)S(=O)(=O)c1ccc(NC2CCCc3ccccc32)nc1 (stereo not given),83.6
16,COc1ccc(-c2cc(C(F)(F)F)nc(S(C)(=O)=O)n2)cc1OC,81.2
17,O=C(Nc1cccc(-c2nnc(-c3ccccc3)o2)c1)C1CCCCC1,95.4
18,Cc1ccccc1NC(=O)c1ccc2c(c1)OCCO2,88.1
19,CSc1n[nH]c(NCc2cccs2)n1,102
20,Cc1cc(C)n(C(=O)CNc2ccc(C)c(C)c2)n1,91.1
21,CCCC/C(C)=N\NC(=O)CNS(=O)(=O)c1ccc([N+](=O)[O-])cc1,97.5
22,COc1ccc(-n2c(O)c(/C=N/NS(=O)(=O)c3ccc(C)cc3)c3ccccc3c2=O)cc1OC,80.6
23,COCCN1C(=O)c2oc3ccccc3c(=O)c2C1c1ccc(OC)c(OC)c1 (stereo not given),89.8
24,O=C(Nc1cccc(C(F)(F)F)c1)/C(=C\c1ccco1)NC(=O)c1cccs1,82
25,O=C(Nc1ccc(-c2nc3ccccc3o2)cc1)c1cccnc1,103
26,O=C(NCc1ccco1)C1CCN(S(=O)(=O)Cc2ccccc2)CC1,98.3
27,CCOC(=O)c1c(-c2ccc(C)cc2)csc1NC(=O)/C(C#N)=C/c1ccc(O)c(OC)c1,90.9
28,CCn1c(Cc2ccc(OC)cc2)nnc1SCC(=O)Nc1cccc(C(=O)OC)c1,103
29,Cc1ccc(C(=O)NCCc2nnc(SCC(=O)Nc3nc(-c4ccccc4)cs3)n2C)cc1,92.9
30,COc1ccc(-c2cc(C(F)F)n3ncc(C(=O)n4ccnc4C)c3n2)cc1,86.4
